Assay outcomes: PubChem, Broad Institute
The entries come from a sample that favours hits as a whole.
Tg IFNy HTS: T. gondii growth inhibition with IFN-gamma, primary screen, cell-based; Toxoplasma gondii growth in IFN-gamma-treated host cells; active compounds read low; activity change, negative = inhibition, % (test concentration not listed); 69,000 tested, 3.8% active; in the data active = activity change below about -70%, passing the limit was not always enough;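 also: host cells are HeLa cells infected with Toxoplasma gondii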
* marks the source's active call; other numbers are inactive results; i = inactive; ! = not confirmed by another sample.

SMILES	Tg IFNy HTS
Cc1oc(-c2ccc(C(=O)NCc3cccc(F)c3)cc2)nc1CN1CCN(c2ccccc2)CC1	14
Cc1cc2cc(NC(=O)CN3C(=O)NC(C)(c4ccccc4)C3=O)cc(Cl)c2o1 (stereo not drawn)	-77*
C=CC(=O)Nc1cc2c(Nc3ccc(F)c(Cl)c3)ncnc2cc1OCCCN1CCOCC1	-4
Cc1nn(Cc2nc(-c3ccc(NC(=O)c4ccsc4)cc3)oc2C)c(C)c1C	105
CN(C)c1ccc(CNC(=O)c2cc3cc(S(=O)(=O)N(C)C)ccc3n2Cc2ccncc2)cc1	72
CCN1CCn2c(-c3cnn(C)c3)cnc2C12CCN(CC1CC1)CC2	61
Cc1cc(C)c2c(c1)[C@@H](N(Cc1cc(C(F)(F)F)cc(C(F)(F)F)c1)c1nnn(C)n1)CCCN2CC1CCC(C(=O)O)CC1 (stereo partly drawn)	-81*
CN(Cc1cc(C2CC2)on1)Cc1cc2n(n1)CCNC2	-2
Cc1ccc(C)c(S(=O)(=O)N2CCC3(CC2)NCCN=C3NCc2ccccc2Cl)c1	-53
CCCCC[C@H](CC(=O)NO)C(=O)N[C@H](C(=O)N1CCC[C@H]1CO)C(C)C	-77*
CCN(Cc1ccc2cccc(O)c2n1)CC1CCOCC1	3
COc1ccc(Cl)cc1C(=O)NCCc1csc(-c2cccc(F)c2)n1	-90*
Cc1oc(-c2ccc(NC(=O)c3ccc(F)c(F)c3)cc2)nc1Cn1cccn1	-46
O=C(c1cc2cccnc2n(Cc2ccc(Cl)cc2)c1=O)N1CCN(c2ccc(F)cc2)CC1	-98*
Cn1c(=O)n(C)c2cc(NC(=O)CSc3ncc(C#N)c(N)n3)ccc21	50
Cc1ccc2[nH]c(C(=O)NCc3ccncc3)c(NC(=O)c3ccc(F)cc3)c2c1	-40
CCC(=O)N(Cc1ccc(C)cc1)Cc1cc2cccc(C)c2n2nnnc12	34
CC(C)N(C)CC1CN(S(=O)(=O)C2CC2)Cc2nccn2C1 (stereo not drawn)	37
Cc1cc(-c2nccn2-c2ccc(CO)cc2)cc(C)c1O	80
CCOC(=O)c1ccc(NC(=O)N2CCC3(CC2)c2cccn2-c2ccc(C)cc2N3CC)cc1	-46
Cc1ccc(-n2c(SCc3nc(-c4cccc(C)c4)oc3C)nc3c(=O)[nH]cnc32)cc1	i
COCCC(=O)c1cc2c(s1)CCN2Cc1cccnc1	-53
CS(=O)(=O)NC[C@H]1CCC[C@]2(CCN(Cc3nccs3)C2)O1	-4
COc1cccc(N2CC3(CCN(c4cnccn4)C3)CC2=O)c1 (stereo not drawn)	5
CN(Cc1cccnc1)C1CCN(C(=O)c2ccccn2)C(C(=O)O)C1 (stereo not drawn)	-74*
SMILES	Tg IFNy HTS
CN(Cc1nc2ccccc2[nH]1)C(=O)CCNC(=O)c1ccc(F)cc1	-49
CNC(=O)c1ccc(CN2CCCC(CCc3ccccc3C)C2)cc1 (stereo not drawn)	-7
NC(=O)C1(N2CCCCC2)CCN(c2ncc(NC(=O)c3ccc(Cl)cc3)cc2C(=O)O)CC1	2
O=C(NCCc1cccs1)c1c(O)c2cccnc2n(-c2cccc(F)c2)c1=O	95
CC(=O)N1CCO[C@H]2CN(S(=O)(=O)c3cccc(F)c3)CC[C@@H]2C1	12
CCN(CC)C(CNc1nc(C)nc2c1cnn2C)c1ccco1 (stereo not drawn)	-5
COc1ncc(-c2cc(NCCN(C)C)nc3[nH]ccc23)c(OC)n1	1
O=C(CCC(=O)c1cccs1)c1cccs1	240
O=C(/C=C/c1ccc(Cl)cc1)NCCc1ccccc1	-13
O=C(CN1C(=O)CCc2cc(Br)ccc21)Nc1cccc2c1CCCC2	164
COc1ccc(-c2[nH]ncc2CN[C@@H]2CCC[C@H]2Cc2cc(C)no2)cc1	-13
C[C@H]1CN([C@@H](C)CO)C(=O)c2ccccc2-c2ccccc2CO[C@H]1CN(C)C(=O)NC1CCCCC1	14
O=C(Nc1ccccc1Cl)c1c(O)c2cccnc2n(-c2cccc(F)c2)c1=O	-87*
CC(=O)C1(O)Cc2c(O)c3c(c(O)c2C(OC2CC(N)C(O)C(C)O2)C1)C(=O)c1c(O)cccc1C3=O (stereo not drawn)	-79*
CCc1nnc(-c2ccc3ccn(CC(=O)Nc4ccc(Cl)cn4)c3c2)o1	-62
CCn1nnc2c1CCN(S(=O)(=O)c1cn(C)cn1)C2COC (stereo not drawn)	11
Cc1oc(-c2ccccc2)nc1CN1C(=O)CSc2ccc(S(=O)(=O)N3CCCCCC3)cc21	-95*
COc1cccc(OC)c1C(=O)NCCc1csc(-c2ccc(Cl)cc2)n1	35
CCOCCCNC(=O)c1nc(-c2cccc(F)c2)n2c1CCCCC2	100
O=C1CC2(CCCCN2CC2CC2)CN1c1ccccc1 (stereo not drawn)	-37
Cc1cnn(Cc2nc(-c3ccc(NC(=O)c4c(F)cccc4F)cc3)oc2C)c1	-68
